Laboratory results from PubChem BioAssay AID493098 (Sanford-Burnham Center for Chemical Genomics, 2011).
Out of some 340,000 compounds screened, about 1,700 (0.5%) were called active.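 Rule for the calls: active = compounds whose inhibition of the agonist-driven luminescence signal at 20 µM reaches about 50% (limit read from the data); inactive = the rest.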 What follows is part of a selection rich in actives, with near analogues and random picks from the rest.

biological target: C-C chemokine receptor type 6 (Homo sapiens) (UniProt P51684); experiment: blockers of CCL20-driven beta-arrestin recruitment to CCR6 – cell-based, CHO-K1, luminescence, uHTS, primary screen (AID 493098); conditions: CHO-K1 CCR6 PathHunter beta-arrestin, CCL20-stimulated, at 20 µM, stronger effect = higher value;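 note: cells stimulated with CCL20 at 14 nM final; plate controls were DMSO with CCL20 for no effect and DMSO without agonist for full effect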
Sequence (P51684 whole entry, looked up): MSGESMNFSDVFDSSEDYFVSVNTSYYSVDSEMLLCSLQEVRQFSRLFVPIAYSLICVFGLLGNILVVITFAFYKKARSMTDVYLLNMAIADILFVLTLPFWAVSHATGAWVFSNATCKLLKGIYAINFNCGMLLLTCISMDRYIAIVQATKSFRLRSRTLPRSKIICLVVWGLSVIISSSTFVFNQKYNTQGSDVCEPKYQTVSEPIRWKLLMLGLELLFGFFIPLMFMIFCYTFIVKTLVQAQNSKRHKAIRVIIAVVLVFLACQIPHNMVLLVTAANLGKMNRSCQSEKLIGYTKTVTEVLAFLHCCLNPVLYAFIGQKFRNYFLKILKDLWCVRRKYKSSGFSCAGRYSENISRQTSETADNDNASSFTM

inhibition, active:
O=[N+]([O-])c1ccc(N=NNc2ccc([N+](=O)[O-])cc2)cc1 58.2%, O=C(CCl)NNc1cccc(Cl)n1 60.7%, O=C1C(Cl)=C(Oc2ccccc2)C(=O)c2ccccc21 117%, O=C(Nc1ccccc1Cl)/C(Cl)=C(\Cl)S(=O)c1ccccc1 (stereo unspecified) 95.1%

inhibition, inactive:
CCOC(=O)CCNC(=O)N1CCCC(C(=O)c2ccccc2SC)C1 (stereo unspecified) -6.81%, Nc1nnnn1/N=C/c1cc([N+](=O)[O-])ccc1O 23.1%, CCc1c(C)nc2c(-c3ccccc3)c(C)nn2c1Nc1ccc(NC(C)=O)cc1 4.32%, O=C(Nc1ccc(Br)cc1F)C1CC(=O)N(C2CCCCC2)C1 (stereo unspecified) 1.54%, CC1CCCC(NC(=O)CSc2nccn2C)C1C (stereo unspecified) 7.72%, CCC(C)N1C(=O)S/C(=C/c2ccc(Sc3nc4ccccc4[nH]3)o2)C1=O (stereo unspecified) 15.6%, CCN(CC)C(=O)CSc1nnc(CNc2ccc(F)cc2)n1Cc1ccco1 6.14%, CCOc1ccc(NC(=O)COC(=O)C2CCC(=O)N2)c([N+](=O)[O-])c1 (stereo unspecified) -15.3%, CN1CCN(/N=C2/C(=O)Nc3ccc([N+](=O)[O-])cc32)CC1 7.16%, COc1ccc(C2C(C(C)=O)=C(O)C(=O)N2c2nccs2)cc1 (stereo unspecified) 22.9%, Cc1nnc(NC(=O)Cn2c(=O)sc3ccccc32)s1 -5.17%, CC(c1ccco1)N(C(=O)Nc1ccccc1)C1CCCCC1 (stereo unspecified) 3.12%, COc1ccc(C(=O)c2oc3ccc(Br)cc3c2NC(C)=O)cc1 3.07%, Cc1ccc(-n2c(O)c(C=Nc3ccc(S(=O)(=O)Nc4ncccn4)cc3)c3ccccc3c2=O)cc1C 13.7%, CN(CCc1ccccn1)C(=O)c1ccc(OC2CCN(CCc3ccccc3)CC2)cc1 13.6%, COc1ccc(NC(=O)c2oc3ccc(S(=O)(=O)N4CCOCC4)cc3c2C)cc1 8.2%, COC(=O)c1ccc(NCc2cc(O)ccc2O)cc1 20.3%, CCc1nnc(NC(=O)C2CCN(C(=O)c3ccccc3C)CC2)s1 1.37%, OCCNc1nc(Nc2ccc(Cl)c(Cl)c2)nc2ccccc12 -13.9%, NS(=O)(=O)c1ccc(NC(=S)NNC(=O)c2cccs2)cc1 31.7%, CC(=O)NC(CC(=O)Nc1ccc(S(=O)(=O)N2CCOCC2)cc1)c1ccccc1 (stereo unspecified) 4.97%, O=C(COC(=O)CCc1c[nH]c(=O)[nH]1)Nc1ccccc1Cl -11.7%
